SARS PLP yeast = qHTS of Yeast-based Assay for SARS-CoV PLP | S. cerevisiae expressing SARS-CoV PLpro, growth rescue | Potency, µM (highest dose often 32.9 µM), for the others: at the top dose activity, positive = growth rescue, most hits filed as activators | actives 0.19% (n = 330,000); calls by dose curve; further: potency means the concentration at half of the fitted maximal effect; 0% is about no effect; nearly all actives have a fitted effect of over 55% in size
Cycloheximide cs = Cycloheximide Counterscreen for Small Molecule Inhibitors of Shiga Toxin; actives 12% (n = 300,000); max response, %; cell reporter, cycloheximide protein synthesis inhibition counterscreen; in the data active means max response mostly above about 13%, no sharp cut-off; inactive means mostly below about 14%; further: read at 38.3 µM for the half of the compounds with a filed dose; 0% is about no effect
AmpC inh no detg = qHTS Inhibitors of AmpC Beta-Lactamase (assay without detergent); P00811; AmpC nitrocefin hydrolysis, absorbance 480 nm, 0.0001% Triton; Potency, µM (highest dose often 57.1 µM), for the others: top-dose activity change, negative = inhibition, hits mostly inhibitors; actives 0.52% (n = 330,000); AID 485341, 2010;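 further: potency means the concentration at half of the fitted maximal effect; plate controls were no compound for no effect and no enzyme for full effect; nearly all actives have a fitted effect of over 20% in size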
Target sequence (P00811 whole entry, looked up): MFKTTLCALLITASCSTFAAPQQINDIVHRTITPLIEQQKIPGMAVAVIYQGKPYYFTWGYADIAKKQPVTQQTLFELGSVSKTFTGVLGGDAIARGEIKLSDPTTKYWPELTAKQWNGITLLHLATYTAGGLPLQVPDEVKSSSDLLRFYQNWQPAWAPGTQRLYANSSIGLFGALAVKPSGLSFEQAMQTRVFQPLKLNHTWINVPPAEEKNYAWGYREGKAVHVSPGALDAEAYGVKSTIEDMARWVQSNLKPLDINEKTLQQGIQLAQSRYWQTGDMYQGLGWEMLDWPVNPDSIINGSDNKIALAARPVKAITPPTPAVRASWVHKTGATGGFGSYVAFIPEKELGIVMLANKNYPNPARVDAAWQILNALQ
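AmpC (5.3 nM in the dispensed reagent) in 20 mM phosphate pH 7.0 with 0.01% (detergent screen) or 0.0001% Triton X-100 was preincubated with compounds for 15 min at room temperature. Nitrocefin was then added from an 800 uM solution, and hydrolysis was followed at 480 nm.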
AmpC inh detg = qHTS Inhibitors of AmpC Beta-Lactamase (assay with detergent); actives 0.041% (n = 370,000); AmpC hydrolysis of nitrocefin, absorbance 480 nm, 0.01% Triton; P00811; Potency, µM (top dose mostly 114 µM), for inactives: at the highest dose activity change, negative = inhibition, actives largely listed as inhibitors;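 further: potency means the concentration at half of the fitted maximal effect; 0% = no-compound wells and -100% = no-enzyme wells; nearly all actives have a fitted effect of over 25% in size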
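AmpC (5.3 nM in the dispensed reagent) in 20 mM phosphate pH 7.0 with 0.01% (detergent screen) or 0.0001% Triton X-100 was preincubated with compounds for 15 min at room temperature. Nitrocefin was then added from an 800 uM solution, and hydrolysis was followed at 480 nm.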
Shiga toxin inh = A qHTS for Small Molecule Inhibitors of Shiga Toxin | AID 2315, 2010 | Vero cells, Shiga toxin protein synthesis inhibition reporter | inhibition, % at 38.7 µM | actives 9.2% (n = 290,000); in the data active means inhibition mostly above about 28%, no sharp cut-off; inactive means mostly below about 43%; further: 0% is about no effect
AMA1 RON2 block = qHTS for Inhibitors of AMA1-RON; Towards Development of Antimalarial Drug Lead: Primary Screen. Plasmodium falciparum AMA1 (3D7) - RON2 peptide interaction. AID 720542, 2013. actives 0.2% (n = 360,000). AlphaScreen AMA1-biotinylated RON2 peptide binding. Potency, µM (series often up to 58.2 µM), without a hit: at the top dose activity change, negative = inhibition, actives largely listed as inhibitors;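 further: potency means the concentration at half of the fitted maximal effect; 0% = vehicle wells and -100% = peptide control; nearly all actives have a fitted effect of over 45% in size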
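AMA1 (3D7) with his tag at 25 nM final met compounds first, then biotinylated RON2 peptide at 25 nM; detection used donor plus acceptor beads, 10 µg/mL apiece, read by AlphaScreen after 30 min at room temperature.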
* = called active by the depositor; ? = inconclusive; . = no result shown; [ ] = another dose, or the depositor's remark. This excerpt belongs to a sample that is enriched for hits. Unless noted, the call rests on the fitted dose curve; in most records, active means well fitted curve in the direction sought with a large enough effect; inconclusive means small, poorly fitted or top-dose-only effect, or another doubt; inactive means no such curve, though single readings can be large; an effect the other way counts as inactive or inconclusive.

SMILES	SARS PLP yeast	Cycloheximide cs	AmpC inh no detg	AmpC inh detg	Shiga toxin inh	AMA1 RON2 block
O=C(CC1(CC2=NS(=O)(=O)c3ccccc3N2)CCCC1)NCCc1ccccc1	-13%	8.5*	-11%	?	18	-5%
CN(C)/C=N/c1sc2c(c1C#N)CCCCC2	-5%	56*	-8%	-3%	20*	-17%
O=C(O)c1ccc2c(c1)C1C=CCC1C(c1ccncc1)N2 (stereo not drawn)	0%	-4	-15%	?	-6	-5%
C/C(=N/N1CCN(c2ccccn2)CC1)c1ccc([N+](=O)[O-])cc1	-1%	31*	-2%	-5%	21*	-7%
Cc1ccc(N2N=C(c3ccc(F)cc3)CC2c2ccco2)cc1 (stereo not drawn)	-2%	30*	-28%	7%	46*	51%
CN=C(Nc1ccccc1OC)SC1CC(=O)N(c2ccc(C(=O)OC)cc2)C1=O (stereo not drawn)	-6%	-2	77%	?	-4	-9%
COc1ccc(OCc2nc3ccccc3[nH]2)cc1	-17%	30	-25%	4%	152*	9%
CN(C)/C=C(/C(=O)c1ccccc1Cl)S(=O)(=O)c1ccccc1	.	.	.	.	.	-1%
Cc1csc(NC(=O)CCc2nc3ccccc3s2)n1	-1%	24*	-16%	-5%	37	20%
Cc1nc(CSc2nnc(N)s2)cs1	-1%	-1	-8%	7%	7	-5%
COc1ccc(NC(=O)CCC(=O)NCCO)cc1	-1%	16*	46%	-2%	45*	-18%
Nc1c(C(=O)CSc2nccn2-c2ccc(Cl)cc2)c(=O)[nH]c(=O)n1C1CC1	-1%	.	-21%	-5%	.	2%
COc1ccc(-c2nc(C(F)(F)F)c(OC)o2)cc1OC	7%	-4	-7%	?	-15	10%[2.32 µM]
CC12CCC(C(=O)Nc3ccc4c(c3)OCCO4)(OC1=O)C2(C)C (stereo not drawn)	14%	47*	-18%	3%	94*	-2%
COc1ccc(-c2csc3ncnc(N4CCN(S(=O)(=O)c5ccc(C(C)=O)cc5)CC4)c23)cc1	-1%	.	32µM*	?	.	-5%
Cc1ccc(NC(=S)NNC(=O)c2nn(C)cc2Cl)cc1	-2%	19*	-20%	-12%	15	0%
Cc1cc(=O)[nH]c(N/N=C/c2ccc(N(C)C)cc2)n1	1%	24*	-15%	6%	50*	51%
COc1ccc(CCNc2nc(-c3cccnc3)nc3ccccc23)cc1OC	-4%	7	21%	-9%	-2	-10%
NC(=O)c1cccc(NC(=O)Nc2ccc(Cl)cc2)c1	.	19*	1%	-4%	22	-10%
COc1ccc(OCc2cc(C(=O)N3CCCCCC3)no2)c(Cl)c1	-7%	47*	22%	-2%	68*	20%
COc1ccc(OCCn2c(NC(=O)c3ccc(OC)cc3)nc3ccccc32)cc1	.	.	.	20%	.	.
CCN(CC)c1ccc(NC(=O)c2cc3ccccc3o2)c(C)c1	-3%	26*	-25%	-15%	59*	-3%
CCCN=C(Nc1ccc(Cl)cc1)c1cccnc1	2%	-2	-4%	3%	-6	-5%
CCOc1ccc(NC(=O)CN(C)C(=O)C(C)N2C(=O)c3ccccc3C2=O)cc1OCC (stereo not drawn)	-1%	.	-12%	-1%	.	10%
O=C(CSc1ncccc1-c1nc2ccccc2[nH]1)NC1CC1	6%	10	-23%	-21%	15	18%
CCOc1ccc(-c2cccc(NC(=O)COc3ccccc3)c2)nn1	-3%	27*	-18%	1%	19	-4%
CC(=O)Nc1ccc(NC(=O)c2sc3nc4n(c(=O)c3c2C)CCCCC4)cc1	0%	-1	-11%[11.4 µM]	?	12	16%
